Reference: PubChem BioAssay (NCI)
Compounds without any hit were thinned out: in the full panel of roughly 79,000, 15% have a hit. The source made the active and inactive calls. No stated cut-off is given here; in the data, active means growth inhibition above about 70%; inactive means the rest.

Legend:
[1] = NCI Yeast Anticancer Drug Screen. Data for the rad50 strain (AID 155);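 further: 0% = growth of vehicle-only cultures of the same strain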; conditions: S. cerevisiae rad50 strain growth inhibition; at 50.0 µM; hits give high values
Summary of the method: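 Cells are treated with compound, grown, and their growth is then scored against vehicle-only cultures of the same repair-deficient yeast strain.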

[2] = NCI Yeast Anticancer Drug Screen. Data for the mec2-1 strain (AID 157); conditions: S. cerevisiae mec2-1 strain, at 50.0 µM, hits give high values
Summary of the method: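 Using mec2-1 yeast: add compound, measure growth, express inhibition versus vehicle-treated cultures.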

[3] = NCI Yeast Anticancer Drug Screen. Data for the sgs1 mgt1 strain (AID 161);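 further: 0% = growth of cultures given vehicle only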; conditions: S. cerevisiae sgs1 mgt1 strain, at 50.0 µM, hits give high values
Summary of the method: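 Yeast cells carrying a defined DNA-repair defect were exposed to test compounds. Growth inhibition was measured relative to vehicle-treated controls.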

[4] = NCI Yeast Anticancer Drug Screen. Data for the cln2 rad14 strain (AID 165);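 further: 0% = growth equal to vehicle treated cultures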; conditions: S. cerevisiae cln2 rad14 strain, at 50.0 µM, hits give high values
Summary of the method: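 Yeast strain cln2 rad14, bearing defects in cell cycle control and DNA repair, serves as the test system; values reflect growth inhibition compared with vehicle.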

[5] = NCI Yeast Anticancer Drug Screen. Data for the bub3 strain (AID 167); conditions: S. cerevisiae bub3 mutant strain, at 50.0 µM, hits give high values
Summary of the method: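 Part of a panel of yeast mutants defective in DNA damage repair or cell cycle regulation. Each strain is grown with compound, and inhibition is calculated relative to solvent-treated cultures.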

[6] = NCI Yeast Anticancer Drug Screen. Data for the mlh1 rad18 strain (AID 175); conditions: S. cerevisiae mlh1 rad18 strain growth inhibition; at 50.0 µM; hits give high values
Summary of the method: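 Steps: expose repair-defective yeast to compound; measure growth; express inhibition against vehicle-treated controls.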

Measured: growth inhibition

Cc1ccc(S(=O)(=O)N2CC(CCl)N(S(=O)(=O)c3ccc(C)cc3)CC2CCl)cc1 (configuration not stated)
inactive: [1] 28.5% | [2] 7.45% | [3] 20.6% | [4] 10.4% | [5] 4.35% | [6] 20.9%

O=c1ccn(C2OC(C(O)CO)C(O)C2O)c(=O)[nH]1 (configuration not stated)
inactive: [1] -4.95% | [2] -2.55% | [3] 5.45% | [4] -60.8% | [5] -8.15% | [6] 9.25%

COc1ccc(OCCO)cc1
inactive: [1] -10.4% | [2] -17.8% | [3] -6.85% | [4] -27.1% | [5] -22.1% | [6] -0.15%

Cc1ccc(NC(=O)C2C3CC4OC(=O)C2C4C3)cc1 (configuration not stated)
inactive: [1] -10.6% | [2] -4.45% | [3] 11.5% | [4] 0.55% | [5] 18.6% | [6] -16.6%

O=C(O)[C@@H]1[C@@H]2C[C@@H]3[C@H](OC(=O)[C@@H]31)[C@@H]2O
inactive: [1] -20.9% | [2] -12.2% | [3] -25.4% | [4] 1.9% | [5] -15.8% | [6] -41.4%

O=C(O)C(CCc1cccc(Cl)c1)C(=O)O
inactive: [1] 8.1% | [2] -13.8% | [3] -0.85% | [4] 2.15% | [5] 4.35% | [6] -11.6%

CC(=O)c1c(O)ccc2c(C)cc(=O)oc12
inactive: [1] 37.5% | [2] 18.8% | [3] 7.4% | [4] 3.1% | [5] 26.9% | [6] 15.8%

CN(C)CCSSCCN(C)C
inactive: [1] -7.55% | [2] -5.65% | [3] -13.6% | [4] -14.1% | [5] -2.55% | [6] -3.55%

N#CCCNC=O
inactive: [1] -7.15% | [2] 0.4% | [3] -8.7% | [4] -7% | [5] 6.3% | [6] -4.95%

CN(C(=O)C(Cl)Cl)c1ccc(-c2csc(Cc3ccccc3)n2)cc1
inactive: [1] 38.7% | [2] 6.3% | [3] 1.05% | [4] 7.05% | [5] 34.8% | [6] 28.2%

Cc1nnc2ncccn12
inactive: [1] 31.1% | [2] -10.3% | [3] 8.4% | [4] -0.1% | [5] 0.55% | [6] -42.2%

O=S(=O)(Nc1cccc(Br)c1)N1CCCCC1
inactive: [1] 23.5% | [2] 10% | [3] 23.6% | [4] 13.8% | [5] 28.6% | [6] 31.6%

CC(=O)NCCc1ccc2c(c1)[nH]c1ccccc12
inactive: [1] -1.9% | [2] -36% | [3] -8.75% | [4] 12.6% | [5] -17.1% | [6] -8.05%

CC1=CC(=O)C2C(C)(C)CCCC2(C)C1(O)CCc1ccoc1 (configuration not stated)
active: [1] 96.2% | [2] 88% | [3] 93.4% | [4] 92.2% | [5] 89.7% | [6] 96.8%

CCCCC(CCC)OC(=O)Nc1cccc2ccccc12 (configuration not stated)
inactive: [1] 35.1% | [2] 0.35% | [3] 3.35% | [4] -16.1% | [5] -0.15% | [6] 40%

COc1ccc2oc(=N)c(C(N)=S)cc2c1
inactive: [1] 28% | [2] 24.2% | [3] -3.45% | [4] 16.8% | [5] 7.9% | [6] -2.95%

CCOC(=O)Cn1ccc[n+]1CC(=O)c1ccccc1
inactive: [1] -14.9% | [2] 7.9% | [3] 17.4% | [4] -16.2% | [5] -15.4% | [6] -3.1%

Cc1c2c(C#N)nccc2c(C)c2c1c1ccccc1n2Cc1ccccc1
inactive: [1] 33.5% | [2] 14.1% | [3] -8.3% | [4] 20.9% | [5] -28.7% | [6] -45.6%

NS(=O)(=O)c1ccc(N=Nc2nc3[nH]c(=O)[nH]c(=O)c3[nH]2)cc1
inactive: [1] 22.3% | [2] -9.2% | [3] 3.05% | [4] -4.85% | [5] -7.2% | [6] 18.6%

CC(C)(C)C(=O)CC(=O)C(F)(F)C(F)(F)C(F)(F)F.CC(C)(C)C(=O)CC(=O)C(F)(F)C(F)(F)C(F)(F)F.CC(C)(C)C(=O)CC(=O)C(F)(F)C(F)(F)C(F)(F)F.[Eu]
inactive: [1] 9.65% | [2] 39.4% | [3] 21.2% | [4] 39.5% | [5] 39.8% | [6] -1.2%

CC(c1cccc2ccccc12)/[N+]([O-])=C/c1ccccc1 (configuration not stated)
inactive: [1] -11.6% | [2] -27.9% | [3] -32.7% | [4] 2.1% | [5] -37.4% | [6] -11.7%

Cc1ccc(Nc2c3ccccc3nc3ccccc23)cc1
active: [1] 97.9% | [2] 88.5% | [3] 93.8% | [4] 91.1% | [5] 88.2% | [6] 97.1%

C/C(=C/c1ccccc1)C(F)F
inactive: [1] 3.9% | [2] -5.7% | [3] -13% | [4] -7.45% | [5] -11.6% | [6] 8.75%

Cc1ccccc1NCC(C)O (configuration not stated)
inactive: [1] -3.05% | [2] 6.15% | [3] -5.9% | [4] -84.5% | [5] -20.4% | [6] -32%

CC(=O)Nc1ccc(S(=O)(=O)Oc2noc3ccccc23)cc1
inactive: [1] 9.8% | [2] 3.45% | [3] 16.2% | [4] 11.1% | [5] 18.1% | [6] 23.1%

CC1c2ncnc(N)c2CN1C(=O)c1ccccc1 (configuration not stated)
inactive: [1] 4.55% | [2] -6.85% | [3] -3.15% | [4] -20.2% | [5] 6.75% | [6] -4.55%

O=C(c1ccccc1)C1C(c2ccccc2)SC(c2ccccc2)CC1(O)c1ccccc1 (configuration not stated)
inactive: [1] 24.1% | [2] 1.8% | [3] 11.5% | [4] 16.9% | [5] -3.45% | [6] 13.3%

O=C(CN1C(=O)CC(c2ccccc2)(c2ccccc2)C1=O)N1CCN(CCO)CC1
inactive: [1] -0.35% | [2] -4.6% | [3] -22.1% | [4] -5.25% | [5] -16.2% | [6] 2.3%

O=C(NC(=S)Nc1ccc(Cl)c(Cl)c1)c1cccc([N+](=O)[O-])c1
inactive: [1] -6.45% | [2] 3.35% | [3] 10.9% | [4] 0.65% | [5] -3.2% | [6] 5.7%

CCc1c(Sc2ccccn2)n(COCc2ccccc2)c(=O)[nH]c1=O
inactive: [1] -14.5% | [2] -4.4% | [3] -24.9% | [4] -16.4% | [5] -17.8% | [6] -16.1%

CC(C)CCCC(C)C1CCC2(C)C3=C(CCC12C)C1(C)CCC(=O)C(C)(C)C1CC3 (configuration not stated)
inactive: [2] 57.2% | [4] 44.5% | [5] 14.6% | [6] 34%
active: [1] 73.1% | [3] 83.5%

CCCC(=O)OC(CCC1CCCO1)CCC1CCCO1 (configuration not stated)
inactive: [1] 0.3% | [2] -14.9% | [3] 10.4% | [4] 23.9% | [5] -6.35% | [6] 19.6%

O=c1cc(O)nc(CO)[nH]1
inactive: [1] -4.15% | [2] -5.75% | [3] -41.9% | [4] -14.7% | [5] 3.9% | [6] 2.6%

CC12CS(=O)(=O)CC1O2 (configuration not stated)
inactive: [1] 1.65% | [2] 3.25% | [3] 2.2% | [4] 1.9% | [5] 2.2% | [6] -13.4%

CCC(CC)(C1CCC(=O)CC1)C1CCC(=O)CC1
inactive: [1] 45.9% | [2] -3.55% | [3] -1.05% | [4] -9.2% | [5] 37.1% | [6] 13.6%

Nc1nc(N)c(-c2ccc(Cl)cc2)c(CCC(=O)Nc2cccc(C(F)(F)F)c2)n1
inactive: [1] -25.2% | [2] -3.55% | [3] -30% | [4] -0.25% | [5] -17.1% | [6] -21.1%

N/C(=N\O)c1ccccc1
inactive: [1] 27.1% | [2] 0.6% | [3] 13.7% | [4] 15.3% | [5] 4.35% | [6] 23.1%
